The full data set covers some 8,800 targets. This sample favours those with a hit. About 0.5% of all pairs of compound and target were hits.
Each target was assayed with NCC(=O)Nc1ccc(-n2nc(C(F)(F)F)cc2-c2ccc3c(ccc4ccccc43)c2)cc1 (assay: log2 fold change, soluble protein after heating vs DMSO (PISA); higher = thermal stabilisation; K562 lysate, 10 uM; active = over 0.2 and 3.5 SD of the protein, either way, in both replicates (recomputed)).
How it was run: (§1)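 Quantification was by TMTpro 16plex LC-MS/MS with equalised channel sums, applied to the supernatant after 21,000xg for 90 min. Samples were crude K562 extract at 1 mg/mL protein in PBS pH 7.4 with 1 mM MgCl2, treated with 10 μM compound for 30 min, heated for 3 min across 48°C-58°C, pooled and brought to 0.5% NP-40 at 4°C. Values are log-two fold changes in thermal stability relative to solvent controls, from duplicates.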

Sequence of UniProt Q9NTN9 (Q9NTN9 whole entry, looked up): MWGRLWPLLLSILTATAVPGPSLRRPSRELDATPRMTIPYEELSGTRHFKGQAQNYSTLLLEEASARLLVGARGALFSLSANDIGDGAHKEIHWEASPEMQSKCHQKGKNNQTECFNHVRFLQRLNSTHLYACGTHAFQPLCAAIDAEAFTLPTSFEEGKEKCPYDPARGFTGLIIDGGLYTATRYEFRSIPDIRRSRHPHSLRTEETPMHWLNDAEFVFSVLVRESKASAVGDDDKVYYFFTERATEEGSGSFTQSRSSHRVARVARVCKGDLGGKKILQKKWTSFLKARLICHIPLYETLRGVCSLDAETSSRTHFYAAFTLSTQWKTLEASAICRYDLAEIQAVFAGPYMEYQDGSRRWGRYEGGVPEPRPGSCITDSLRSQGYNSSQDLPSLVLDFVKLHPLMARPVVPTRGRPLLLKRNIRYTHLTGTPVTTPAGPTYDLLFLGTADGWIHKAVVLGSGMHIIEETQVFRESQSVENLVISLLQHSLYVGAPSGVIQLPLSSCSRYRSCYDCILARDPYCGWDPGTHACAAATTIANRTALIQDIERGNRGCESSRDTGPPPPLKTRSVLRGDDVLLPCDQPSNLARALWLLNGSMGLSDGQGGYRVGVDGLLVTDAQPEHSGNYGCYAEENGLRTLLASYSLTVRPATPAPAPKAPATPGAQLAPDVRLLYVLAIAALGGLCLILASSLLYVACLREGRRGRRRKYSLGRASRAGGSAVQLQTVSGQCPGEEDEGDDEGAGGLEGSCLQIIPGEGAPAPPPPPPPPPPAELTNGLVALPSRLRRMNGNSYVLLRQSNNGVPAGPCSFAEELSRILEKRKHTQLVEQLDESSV
Sequence of UniProt Q13546 (Q13546 whole entry, looked up): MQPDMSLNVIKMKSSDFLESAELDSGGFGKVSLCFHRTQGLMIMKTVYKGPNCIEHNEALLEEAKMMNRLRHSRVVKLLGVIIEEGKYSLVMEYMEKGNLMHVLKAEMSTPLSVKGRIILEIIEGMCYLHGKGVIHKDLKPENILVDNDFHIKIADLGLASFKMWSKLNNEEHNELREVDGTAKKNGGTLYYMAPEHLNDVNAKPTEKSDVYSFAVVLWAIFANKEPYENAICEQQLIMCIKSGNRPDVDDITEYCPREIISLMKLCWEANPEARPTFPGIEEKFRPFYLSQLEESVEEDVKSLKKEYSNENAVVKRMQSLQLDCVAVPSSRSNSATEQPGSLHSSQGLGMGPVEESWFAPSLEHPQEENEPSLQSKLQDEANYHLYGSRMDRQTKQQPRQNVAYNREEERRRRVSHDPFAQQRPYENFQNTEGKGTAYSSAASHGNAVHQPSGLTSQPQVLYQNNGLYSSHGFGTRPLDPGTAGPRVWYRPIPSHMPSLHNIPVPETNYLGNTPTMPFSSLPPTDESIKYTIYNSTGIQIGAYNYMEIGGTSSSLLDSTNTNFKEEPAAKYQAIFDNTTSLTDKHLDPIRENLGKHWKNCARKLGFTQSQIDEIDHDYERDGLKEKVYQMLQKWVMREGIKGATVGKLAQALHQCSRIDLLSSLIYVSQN
Sequence of UniProt P04049 (P04049 whole entry, looked up): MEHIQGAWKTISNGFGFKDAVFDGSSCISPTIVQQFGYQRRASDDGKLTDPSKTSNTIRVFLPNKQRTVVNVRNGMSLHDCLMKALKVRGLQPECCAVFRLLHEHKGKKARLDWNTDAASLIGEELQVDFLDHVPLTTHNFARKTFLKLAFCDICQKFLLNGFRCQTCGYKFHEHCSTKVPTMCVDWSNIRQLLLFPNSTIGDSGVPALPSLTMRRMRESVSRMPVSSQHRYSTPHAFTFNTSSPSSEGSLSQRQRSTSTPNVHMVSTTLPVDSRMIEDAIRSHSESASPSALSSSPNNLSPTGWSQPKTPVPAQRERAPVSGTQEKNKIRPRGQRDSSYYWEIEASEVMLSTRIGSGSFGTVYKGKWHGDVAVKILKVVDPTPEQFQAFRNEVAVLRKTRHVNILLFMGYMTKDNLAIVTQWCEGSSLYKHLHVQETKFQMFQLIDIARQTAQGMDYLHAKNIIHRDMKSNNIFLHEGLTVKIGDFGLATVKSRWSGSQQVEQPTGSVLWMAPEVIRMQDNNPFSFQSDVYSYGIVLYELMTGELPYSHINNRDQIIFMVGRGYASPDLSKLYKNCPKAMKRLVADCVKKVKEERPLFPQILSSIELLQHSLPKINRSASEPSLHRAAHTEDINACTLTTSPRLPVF
Sequence of UniProt Q15418 (Q15418 whole entry, looked up): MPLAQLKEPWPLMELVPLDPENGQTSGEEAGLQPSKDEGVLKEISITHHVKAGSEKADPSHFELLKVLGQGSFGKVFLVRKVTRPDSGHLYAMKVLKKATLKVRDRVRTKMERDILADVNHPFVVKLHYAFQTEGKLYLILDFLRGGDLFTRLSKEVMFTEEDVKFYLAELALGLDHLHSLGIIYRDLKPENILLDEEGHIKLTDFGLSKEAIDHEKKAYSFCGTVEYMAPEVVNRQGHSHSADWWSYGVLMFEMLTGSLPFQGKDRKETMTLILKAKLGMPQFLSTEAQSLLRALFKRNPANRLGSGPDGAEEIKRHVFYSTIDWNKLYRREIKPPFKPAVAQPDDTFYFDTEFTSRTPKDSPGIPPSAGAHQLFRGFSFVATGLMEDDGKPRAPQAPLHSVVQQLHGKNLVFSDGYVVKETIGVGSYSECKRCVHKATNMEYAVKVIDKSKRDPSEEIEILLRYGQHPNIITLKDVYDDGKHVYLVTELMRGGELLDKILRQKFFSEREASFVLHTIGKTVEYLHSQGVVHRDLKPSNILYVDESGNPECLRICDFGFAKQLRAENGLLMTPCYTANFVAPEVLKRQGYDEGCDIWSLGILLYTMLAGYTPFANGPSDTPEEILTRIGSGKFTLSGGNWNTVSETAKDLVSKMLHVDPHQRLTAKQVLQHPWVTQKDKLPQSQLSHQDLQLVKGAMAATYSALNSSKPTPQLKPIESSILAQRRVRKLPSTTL
Sequence of UniProt Q6NUM9 (Q6NUM9 whole entry, looked up): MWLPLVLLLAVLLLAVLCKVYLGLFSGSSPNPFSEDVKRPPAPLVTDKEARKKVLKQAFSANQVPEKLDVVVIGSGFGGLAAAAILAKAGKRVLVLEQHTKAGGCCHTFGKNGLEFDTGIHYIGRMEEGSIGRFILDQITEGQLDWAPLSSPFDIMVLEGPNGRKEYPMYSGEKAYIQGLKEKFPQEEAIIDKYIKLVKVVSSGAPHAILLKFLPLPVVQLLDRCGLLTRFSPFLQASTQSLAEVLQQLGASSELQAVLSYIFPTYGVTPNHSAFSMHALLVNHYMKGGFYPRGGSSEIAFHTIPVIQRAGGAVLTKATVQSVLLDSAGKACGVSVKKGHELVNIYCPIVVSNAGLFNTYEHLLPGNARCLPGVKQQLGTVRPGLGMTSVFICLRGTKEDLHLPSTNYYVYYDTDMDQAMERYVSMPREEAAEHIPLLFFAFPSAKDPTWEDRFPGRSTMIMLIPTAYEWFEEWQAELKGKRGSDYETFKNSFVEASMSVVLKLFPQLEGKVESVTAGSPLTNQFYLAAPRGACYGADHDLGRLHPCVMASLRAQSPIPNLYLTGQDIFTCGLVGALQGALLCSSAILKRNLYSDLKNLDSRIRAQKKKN
Sequence of UniProt Q9H7N4 (Q9H7N4 whole entry, looked up): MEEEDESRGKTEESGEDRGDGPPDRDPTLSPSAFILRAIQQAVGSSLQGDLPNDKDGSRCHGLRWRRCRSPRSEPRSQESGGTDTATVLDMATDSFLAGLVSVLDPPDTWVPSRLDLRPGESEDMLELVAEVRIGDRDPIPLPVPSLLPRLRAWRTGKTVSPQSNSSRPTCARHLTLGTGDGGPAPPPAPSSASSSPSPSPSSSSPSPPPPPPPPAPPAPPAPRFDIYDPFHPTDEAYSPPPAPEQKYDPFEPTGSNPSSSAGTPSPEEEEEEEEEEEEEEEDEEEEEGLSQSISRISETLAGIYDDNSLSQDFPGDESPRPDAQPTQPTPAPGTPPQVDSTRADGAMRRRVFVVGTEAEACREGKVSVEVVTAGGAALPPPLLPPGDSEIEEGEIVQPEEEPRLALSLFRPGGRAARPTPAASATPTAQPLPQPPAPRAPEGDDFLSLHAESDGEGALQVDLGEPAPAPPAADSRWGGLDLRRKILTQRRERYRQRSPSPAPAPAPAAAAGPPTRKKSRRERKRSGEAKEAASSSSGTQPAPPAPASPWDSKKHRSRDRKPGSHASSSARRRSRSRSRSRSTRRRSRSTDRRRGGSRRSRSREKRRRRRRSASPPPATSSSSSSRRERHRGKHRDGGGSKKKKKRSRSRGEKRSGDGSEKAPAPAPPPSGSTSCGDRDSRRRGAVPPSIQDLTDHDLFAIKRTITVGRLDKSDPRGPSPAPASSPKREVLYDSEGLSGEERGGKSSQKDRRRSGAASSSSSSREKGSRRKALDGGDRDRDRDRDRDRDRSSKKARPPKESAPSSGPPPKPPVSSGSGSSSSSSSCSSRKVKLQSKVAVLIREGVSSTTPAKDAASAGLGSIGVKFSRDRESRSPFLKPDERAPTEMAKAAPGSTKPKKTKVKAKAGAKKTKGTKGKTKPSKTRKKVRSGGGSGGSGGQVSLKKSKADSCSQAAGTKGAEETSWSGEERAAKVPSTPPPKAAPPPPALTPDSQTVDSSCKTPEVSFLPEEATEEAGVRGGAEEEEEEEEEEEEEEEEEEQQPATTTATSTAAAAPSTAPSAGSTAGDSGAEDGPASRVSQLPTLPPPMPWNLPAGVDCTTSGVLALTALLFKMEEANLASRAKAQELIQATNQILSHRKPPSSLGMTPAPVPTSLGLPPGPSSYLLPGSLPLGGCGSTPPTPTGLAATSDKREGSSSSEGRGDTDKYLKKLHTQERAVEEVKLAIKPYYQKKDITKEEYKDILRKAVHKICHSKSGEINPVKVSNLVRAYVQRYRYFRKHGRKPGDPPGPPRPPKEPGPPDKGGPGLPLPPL
Sequence of UniProt Q9NR31 (Q9NR31 whole entry, looked up): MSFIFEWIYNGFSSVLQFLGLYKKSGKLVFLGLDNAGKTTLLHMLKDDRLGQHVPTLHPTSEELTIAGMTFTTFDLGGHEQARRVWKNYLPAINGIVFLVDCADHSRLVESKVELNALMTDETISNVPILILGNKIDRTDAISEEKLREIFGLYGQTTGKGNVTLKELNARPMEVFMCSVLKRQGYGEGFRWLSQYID

Target | log2 fold change
RHAG (UniProt Q02094) | 0.031 (inactive)
RPS26P11 (UniProt Q5JNZ5) | -0.026 (inactive)
RPL37A (UniProt P61513) | 0.028 (inactive)
SCAF1 (UniProt Q9H7N4) | -0.172 (inactive)
RPS4X (UniProt P62701) | 0.008 (inactive)
RAP1GAP isoform 4 (UniProt P47736) | -0.058 (inactive)
RMI2 (UniProt Q96E14) | -0.008 (inactive)
RAF1 isoform 2 (UniProt P04049) | 0.126 (inactive)
RAP1B (UniProt P61224) | 0.048 (inactive)
RAB6D (UniProt Q53S08) | -0.012 (inactive)
RFC2 (UniProt P35250) | -0.027 (inactive)
RIPK1 (UniProt Q13546) | -0.021 (inactive)
RIOK2 (UniProt Q9BVS4) | -0.022 (inactive)
SEMA4G isoform 2 (UniProt Q9NTN9) | 0.078 (inactive)
RPL27 (UniProt P61353) | 0.014 (inactive)
RPS6KA1 (UniProt Q15418) | 0.014 (inactive)
RAP1B (UniProt F5GZG1) | -0.051 (inactive)

Target | log2 fold change
REEP6 (UniProt Q96HR9) | -0.031 (inactive)
RBM23 isoform 2 (UniProt Q86U06) | 0.121 (inactive)
SAMHD1 (UniProt Q9Y3Z3) | -0.012 (inactive)
SAR1A (UniProt Q9NR31) | 0.004 (inactive)
SAMD4A (UniProt Q9UPU9) | -0.038 (inactive)
S100A11 (UniProt P31949) | -0.085 (inactive)
RETSAT (UniProt Q6NUM9) | -0.087 (inactive)
RBM4 (UniProt Q9BWF3) | -0.04 (inactive)
RALGAPB (UniProt Q86X10) | 0.004 (inactive)
RAPGEF2, A0A2R8YGD3 | -0.041 (inactive)
SCO1 (UniProt O75880) | 0.022 (inactive)
RPLP0P6 (UniProt Q8NHW5) | 0.009 (inactive)
SDHA (UniProt P31040) | 0.007 (inactive)
RFC3 (UniProt P40938) | -0.01 (inactive)
RAB8B (UniProt Q92930) | -0.022 (inactive)
RCC1 isoform 2 (UniProt P18754) | 0.009 (inactive)

Each target was assayed with O=C(CCCCCCC(=O)Nc1ccccc1)NO [vorinostat] in the same assay as above.
How it was run: as §1

Target | log2 fold change
RHAG (UniProt Q02094) | -0.026 (inactive)
RPS26P11 (UniProt Q5JNZ5) | 0.114 (inactive)
RPL37A (UniProt P61513) | 0.08 (inactive)
SCAF1 (UniProt Q9H7N4) | -0.076 (inactive)
RPS4X (UniProt P62701) | 0.106 (inactive)
RAP1GAP isoform 4 (UniProt P47736) | -0.419 (active)
RMI2 (UniProt Q96E14) | -0.586 (active)
RAF1 isoform 2 (UniProt P04049) | -0.304 (active)
RAP1B (UniProt P61224) | 0.078 (inactive)
RAB6D (UniProt Q53S08) | 0.151 (inactive)
RFC2 (UniProt P35250) | -0.506 (active)
RIPK1 (UniProt Q13546) | -0.292 (active)
RIOK2 (UniProt Q9BVS4) | -0.098 (inactive)
SEMA4G isoform 2 (UniProt Q9NTN9) | -0.513 (active)
RPL27 (UniProt P61353) | 0.129 (inactive)
RPS6KA1 (UniProt Q15418) | -0.157 (inactive)
RAP1B (UniProt F5GZG1) | -0.054 (inactive)

Target | log2 fold change
REEP6 (UniProt Q96HR9) | 0.068 (inactive)
RBM23 isoform 2 (UniProt Q86U06) | -0.334 (inactive)
SAMHD1 (UniProt Q9Y3Z3) | -0.352 (active)
SAR1A (UniProt Q9NR31) | 0.056 (inactive)
SAMD4A (UniProt Q9UPU9) | -0.647 (active)
S100A11 (UniProt P31949) | 0.106 (inactive)
RETSAT (UniProt Q6NUM9) | 0.17 (inactive)
RBM4 (UniProt Q9BWF3) | -0.172 (inactive)
RALGAPB (UniProt Q86X10) | -0.299 (active)
RAPGEF2, A0A2R8YGD3 | 0.2 (inactive)
SCO1 (UniProt O75880) | 0.149 (inactive)
RPLP0P6 (UniProt Q8NHW5) | 0.123 (inactive)
SDHA (UniProt P31040) | 0.058 (inactive)
RFC3 (UniProt P40938) | -0.365 (active)
RAB8B (UniProt Q92930) | 0.135 (inactive)
RCC1 isoform 2 (UniProt P18754) | -0.381 (active)

Each target was assayed with O=C(O)c1ccc2c(c1)nc(Nc1cccc(Cl)c1)c1ccncc12 [silmitasertib] in the same assay as above.
How it was run: as §1

Target | log2 fold change
RHAG (UniProt Q02094) | 0.153 (inactive)
RPS26P11 (UniProt Q5JNZ5) | 0.049 (inactive)
RPL37A (UniProt P61513) | -0.021 (inactive)
SCAF1 (UniProt Q9H7N4) | 0.042 (inactive)
RPS4X (UniProt P62701) | 0.028 (inactive)
RAP1GAP isoform 4 (UniProt P47736) | -0.035 (inactive)
RMI2 (UniProt Q96E14) | 0.092 (inactive)
RAF1 isoform 2 (UniProt P04049) | 0.024 (inactive)
RAP1B (UniProt P61224) | -0.036 (inactive)
RAB6D (UniProt Q53S08) | -0.02 (inactive)
RFC2 (UniProt P35250) | 0.043 (inactive)
RIPK1 (UniProt Q13546) | -0.037 (inactive)
RIOK2 (UniProt Q9BVS4) | 0.096 (inactive)
SEMA4G isoform 2 (UniProt Q9NTN9) | 0.172 (inactive)
RPL27 (UniProt P61353) | 0.03 (inactive)
RPS6KA1 (UniProt Q15418) | 0.553 (active)
RAP1B (UniProt F5GZG1) | -0.004 (inactive)

Target | log2 fold change
REEP6 (UniProt Q96HR9) | -0.083 (inactive)
RBM23 isoform 2 (UniProt Q86U06) | -0.019 (inactive)
SAMHD1 (UniProt Q9Y3Z3) | -0.002 (inactive)
SAR1A (UniProt Q9NR31) | -0.077 (inactive)
SAMD4A (UniProt Q9UPU9) | 0.027 (inactive)
S100A11 (UniProt P31949) | -0.057 (inactive)
RETSAT (UniProt Q6NUM9) | -0.016 (inactive)
RBM4 (UniProt Q9BWF3) | 0.035 (inactive)
RALGAPB (UniProt Q86X10) | 0.017 (inactive)
RAPGEF2, A0A2R8YGD3 | -0.007 (inactive)
SCO1 (UniProt O75880) | -0.067 (inactive)
RPLP0P6 (UniProt Q8NHW5) | 0.004 (inactive)
SDHA (UniProt P31040) | -0.014 (inactive)
RFC3 (UniProt P40938) | 0.035 (inactive)
RAB8B (UniProt Q92930) | -0.025 (inactive)
RCC1 isoform 2 (UniProt P18754) | 0.034 (inactive)

— the supplement of paper PMC10849652
